Measured values reported in PubChem BioAssay (NCI).
About 79,000 compounds went through this panel and 15% of them were active in at least one assay; those are over-represented in the sample as a whole. A number with no mark means an inactive call. Calls of active or inactive are those of the source. Rule as the data show it: active = growth inhibition above about 70%; inactive = the rest.

Columns and labels:
[1] = NCI Yeast Anticancer Drug Screen. Data for the rad50 strain (AID 155);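 also: 0% = growth of vehicle-only cultures of the same strain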; settings: S. cerevisiae rad50 strain growth inhibition, stronger effect = higher value
In short: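 Relative growth inhibition (compound vs vehicle) was measured in yeast with a defined repair-gene alteration.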

[2] = NCI Yeast Anticancer Drug Screen. Data for the mec2-1 strain (AID 157); settings: S. cerevisiae mec2-1 strain, stronger effect = higher value
In short: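 Compounds were applied to mec2-1 yeast cells. Their growth was then compared with that of vehicle-treated cultures to give growth inhibition.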

[3] = NCI Yeast Anticancer Drug Screen. Data for the sgs1 mgt1 strain (AID 161);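 also: 0% = growth of cultures given vehicle only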; settings: S. cerevisiae sgs1 mgt1 strain, stronger effect = higher value
In short: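 Percent growth inhibition was derived by comparing compound-exposed mutant yeast with vehicle-exposed cultures. The strain carries alterations in DNA damage repair.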

[4] = NCI Yeast Anticancer Drug Screen. Data for the cln2 rad14 strain (AID 165);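 also: 0% = growth equal to vehicle treated cultures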; settings: S. cerevisiae cln2 rad14 strain, stronger effect = higher value
In short: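 Strain: cln2 rad14 yeast, altered in cell cycle control and DNA damage repair. Read-out: growth inhibition vs vehicle.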

[5] = NCI Yeast Anticancer Drug Screen. Data for the bub3 strain (AID 167); settings: S. cerevisiae bub3 mutant strain, stronger effect = higher value
In short: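 Screening used yeast with an engineered genetic alteration affecting cell cycle control. Compound-exposed cultures were compared with vehicle cultures, and reduced growth was taken as inhibition.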

[6] = NCI Yeast Anticancer Drug Screen. Data for the mlh1 rad18 strain (AID 175); settings: S. cerevisiae mlh1 rad18 strain growth inhibition, stronger effect = higher value
In short: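 A repair-deficient yeast strain is exposed to test compound, and growth is scored relative to vehicle-treated controls.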

[7] = at 5.0 µM (retest, dose inferred, filed as 0.5)
[8] = at 50.0 µM (retest, dose inferred, filed as 5.0)

| Structure (SMILES) | growth inhibition [1, 7] | growth inhibition [1, 8] | growth inhibition ([1]; at 50.0 µM) | growth inhibition [2, 7] | growth inhibition [2, 8] | growth inhibition ([2]; at 50.0 µM) | growth inhibition [3, 7] | growth inhibition [3, 8] | growth inhibition ([3]; at 50.0 µM) | growth inhibition [4, 7] | growth inhibition [4, 8] | growth inhibition ([4]; at 50.0 µM) | growth inhibition [5, 7] | growth inhibition [5, 8] | growth inhibition ([5]; at 50.0 µM) | growth inhibition [6, 7] | growth inhibition [6, 8] | growth inhibition ([6]; at 50.0 µM) |
| --- | --- | --- | --- | --- | --- | --- | --- | --- | --- | --- | --- | --- | --- | --- | --- | --- | --- | --- |
| Cc1ccc2cccc(N)c2c1 | 1% | 2% | -12.4% | 3% | 9% | -2.2% | 2% | 4% | -21.8% | 1% | -9% | 46.4% | 8% | 12% | -5.15% | 2% | 8% | 44.9% |
| O=C(Cc1c[nH]c2ccccc12)N/N=C/c1ccc(Cl)cc1[N+](=O)[O-] | -5% | 73% (active) | 39.8% | 1% | 88% (active) | 20.4% | -4% | 94% (active) | 36.6% | -5% | 89% (active) | 38.8% | -3% | 93% (active) | 19.5% | 13% | 90% (active) | 66.7% |
| CCOc1ccc2c(c1)[n+]([O-])c(-c1ccccc1)c(N)[n+]2[O-] | 23% | 98% (active) | 99.2% (active) | 28% | 99% (active) | 99.3% (active) | 27% | 99% (active) | 99.2% (active) | 37% | 98% (active) | 98.6% (active) | 69% | 99% (active) | 99.1% (active) | 66% | 98% (active) | 98.8% (active) |
| CCCCCCCCCCCC(=O)OCCN(CC)CC | 3% | 99% (active) | 95.8% (active) | -1% | 99% (active) | 98.6% (active) | 4% | 99% (active) | 65.5% | 0% | 99% (active) | 97.9% (active) | -3% | 98% (active) | 93.2% (active) | -2% | 99% (active) | 98% (active) |
| CCOC(=O)CSC(=S)Nc1ccc(Cl)cc1 | 0% | 88% (active) | 88.9% (active) | -2% | 91% (active) | 21.1% | 5% | 95% (active) | 87.5% (active) | -5% | 36% | -26.8% | -9% | 61% | 50.5% | 6% | 98% (active) | 93.7% (active) |
| COc1ccc(-c2c(C#N)cc(OC)c(OC)c2OC)c(C=O)c1 | 2% | 24% | 43.4% | -5% | 29% | 31.8% | -19% | 62% | 40.9% | 0% | 11% | 80.2% (active) | -3% | 26% | 75% (active) | 11% | 57% | 76.3% (active) |
| COC(C(=O)O)c1ccccc1 (configuration not stated) | -1% | 9% | 75% (active) | -1% | -3% | 8.9% | -2% | -2% | 74.8% (active) | 1% | -5% | -1.95% | -2% | 1% | 47.1% | -3% | 0% | 79.5% (active) |
| Cc1[nH]nc(C(F)(F)F)c1N=NN1CCC(C(N)=O)CC1 | 49% | 99% (active) | 99.5% (active) | 77% (active) | 100% (active) | 99.5% (active) | 83% (active) | 99% (active) | 99.5% (active) | 36% | 99% (active) | 99.5% (active) | 27% | 99% (active) | 99.5% (active) | 75% (active) | 99% (active) | 99.5% (active) |
| COc1cccc2c1N[S@](=O)S2 | -12% | 95% (active) | 86.9% (active) | -12% | 94% (active) | 90.2% (active) | 1% | 68% | 77.9% (active) | -2% | 33% | 30% | 1% | 95% (active) | 95.5% (active) | -11% | 77% (active) | 69.9% |
